# Measurements reported in PMC5540273 (PLoS ONE, 2017).
# Legend:
# Details in all cases: concentration: 1 μM, replicates: in singlicate; n = 1
# GRK2 = system: T1, GRK2
# T1 construct: gene ADRBK1
# GRK3 = system: T2, GRK3
# T2 construct: gene ADRBK2
# GRK4 = system: GRK4
# GRK7 = system: GRK7
# GSK3A = system: GSK3A
# GSK3B = system: GSK3B
# HASPIN = system: T3, HASPIN
# T3 construct: gene GSG2
# HCK = system: HCK
# HIPK1 = system: HIPK1
# HIPK2 = system: HIPK2
# HIPK3 = system: HIPK3
# HIPK4 = system: HIPK4
# HPK1 = system: HPK1
# HUNK = system: HUNK
# ICK = system: ICK
# IGF1R = system: IGF1R
# IKK-alpha = system: T4, IKK-alpha
# T4 construct: gene CHUK
# IKK-beta = system: T5, IKK-beta
# T5 construct: gene IKBKB
# IKK-epsilon = system: T6, IKK-epsilon
# T6 construct: gene IKBKE
# INSRR = system: INSRR
# 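Note: KINOMEscan kinase panel screen.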
Structure (SMILES),%Inh (GRK2) [%],%Inh (GRK3) [%],%Inh (GRK4) [%],%Inh (GRK7) [%],%Inh (GSK3A) [%],%Inh (GSK3B) [%],%Inh (HASPIN) [%],%Inh (HCK) [%],%Inh (HIPK1) [%],%Inh (HIPK2) [%],%Inh (HIPK3) [%],%Inh (HIPK4) [%],%Inh (HPK1) [%],%Inh (HUNK) [%],%Inh (ICK) [%],%Inh (IGF1R) [%],%Inh (IKK-alpha) [%],%Inh (IKK-beta) [%],%Inh (IKK-epsilon) [%],%Inh (INSRR) [%]
O=C(Nc1n[nH]c2cc(-c3ccccc3F)ccc12)C1CC1 [SB-733371],0,0,26,0,24,19,22,0,2,0,3,0,8,0,32,0,0,0,0,9
Nc1ncnc2c1ncn2-c1cccc2ccccc12 [SKF-97184],0,0,14,4,8,23,60,7,34,0,0,7,2,45,0,0,16,3,0,0
O=c1cc(N2CCOCC2)nc2n(Cc3ccc(F)c(Cl)c3)ccn12 [GSK2297099],0,0,0,0,0,8,0,0,7,0,23,0,25,0,16,0,3,17,0,0
O=C(NCCNc1ccnc(Nc2ccc(F)cc2)n1)Nc1ccc2c(c1)OCO2 [GSK1379882],0,0,0,0,34,6,0,0,0,0,9,0,37,1,0,0,3,7,14,0
CCc1nc(-c2cccc(C)c2)c(-c2ccncc2)s1,0,0,0,0,27,0,0,21,30,0,0,0,8,0,0,0,0,0,0,0
CCS(=O)(=O)c1ccc(OC)c(Nc2ncc(-c3ccc(F)cc3)o2)c1.Cl [GW591947],0,0,0,0,8,0,0,0,33,0,37,0,17,22,0,20,0,1,0,0
COc1cc2ncn(-c3cc(OCc4ccc(S(C)(=O)=O)cc4)c(C(N)=O)s3)c2cc1OC [GW869979],45,0,1,0,3,0,40,0,0,9,2,26,10,2,19,6,0,7,25,0
Cc1cc(Nc2nc(-c3cccc(C)n3)nc3ccccc23)ccn1 [GW872411],0,0,35,0,0,0,0,7,0,0,0,0,0,28,0,0,0,0,0,0
COc1ccc(-c2cc3c(C)nc(N)nc3n([C@H]3CC[C@H](OCCO)CC3)c2=O)cn1,17,0,1,1,0,1,33,13,17,0,5,0,0,0,0,0,0,0,0,0
CC(C)(C)c1ccc(C(=O)Nc2cn3cc(-c4ccccc4)ccc3n2)cc1,0,0,26,0,12,30,0,13,43,52,20,0,0,9,0,0,5,6,0,0
Cc1ccccc1COc1cc(-n2cnc3cc(Cl)ccc32)sc1C(N)=O [GW813349],0,0,2,0,17,14,16,11,30,24,12,21,62,18,0,9,0,0,62,23
FC(F)(F)c1ccc(-c2ncn(CCCN3CCOCC3)c2-c2ccncc2)cc1 [SB-217780],5,0,26,0,0,25,11,8,18,52,7,0,1,0,64,0,1,0,8,0
Cc1nnc(-c2ccc(C)c(-c3ccc(C(=O)O)cc3)c2)o1 [GW608005],0,0,0,0,7,0,0,0,0,0,7,0,7,0,0,0,30,25,1,10
Cn1c(=O)c(F)c(Nc2ccc(I)cc2F)c2c(=O)n(OC[C@H](O)CO)cnc21,0,0,0,0,0,3,4,10,52,0,0,81,0,0,0,0,0,0,0,0
COc1cc2nccc(Nc3ccc(OCc4ccc(NC(C)=O)cc4)cc3)c2cc1OC.Cl [GW440135],0,17,23,4,0,0,18,0,0,0,0,0,36,21,0,0,10,0,3,8
Cc1cccc(-c2cc(-c3c[nH]nc3-c3ccccn3)ccn2)c1 [GW679395],0,39,0,0,17,7,25,0,0,0,13,0,32,10,9,0,4,25,21,0
COc1cc2ncn(-c3cc(OCCCc4ccccc4)c(C(N)=O)s3)c2cc1OC [GSK205189],0,0,13,0,10,0,0,4,9,0,0,60,28,0,0,13,0,0,14,3
COc1cc2ncn(-c3cc(OCc4ccncc4)c(C(N)=O)s3)c2cc1OC [GSK336313],0,0,0,0,15,7,0,0,15,0,21,0,21,0,4,0,0,0,26,99.3
CN1C(=O)C(Nc2cc(Cl)c(O)c(Cl)c2)=C(c2ccc(Cl)cc2)C1=O [SB-404321],22,28,96.7,0,0,0,0,0,0,38,0,0,12,0,6,0,0,0,0,0
COc1cc2ncn(-c3cc(OCc4ccncc4Br)c(C(N)=O)s3)c2cc1OC [GW854278],5,0,35,4,7,0,5,3,0,4,15,32,0,0,5,0,6,3,0,7
COc1ccc(Nc2nccc(N3CCC(NS(=O)(=O)c4ccc(NC(C)=O)cc4)C3)n2)cc1 (stereo not drawn) [GSK1379729],3,0,49,0,0,7,19,7,0,20,14,12,64,0,13,22,12,6,12,21
